# Measured values reported in PMC9911399, “Two distinct binding modes provide the RNA-binding protein RbFox with extraordinary sequence specificity”.
# Numbering of substitutions follows the chain as printed; changes in the protein carry UniProt numbers. In all, about 16,000 sequences were measured (“ka relative to ugcaugu”: median about 0.0091, highest 2% from about 0.032 on). What follows is part of a selection rich in the highest values, with near analogues and random picks from the rest.
# T1: RBFOX1 RRM (Homo sapiens, UniProt Q9NWB1 109-208)
# T1 sequence: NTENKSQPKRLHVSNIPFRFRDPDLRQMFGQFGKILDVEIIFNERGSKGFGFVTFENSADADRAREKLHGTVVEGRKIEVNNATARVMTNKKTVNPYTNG
# B1: GUGGCCC (DNA:RNA)
# RNA: GGGAGACCGGAAUUCAGAUUGUCCGUGGCCCUUAAAUCCCGUCGUAGCCACCA
# DNA 1: CAATCTGAATTCCGGTCTCCC
# DNA 2: TGGTGGCTACGACGGGATT
# B2: CGGGUGG (DNA:RNA)
# RNA: B1 RNA with G25C, U26G, C29U, C30G, C31G
# DNA 1: CAATCTGAATTCCGGTCTCCC
# DNA 2: TGGTGGCTACGACGGGATT
# B3: GGGUGUC (DNA:RNA)
# RNA: B1 RNA with U26G, G28U, C29G, C30U
# DNA 1: CAATCTGAATTCCGGTCTCCC
# DNA 2: TGGTGGCTACGACGGGATT
# B4: ACGGGUG (DNA:RNA)
# RNA: B1 RNA with G25A, U26C, C29G, C30U, C31G
# DNA 1: CAATCTGAATTCCGGTCTCCC
# DNA 2: TGGTGGCTACGACGGGATT
# B5: CGGGGUG (DNA:RNA)
# RNA: B1 RNA with G25C, U26G, C29G, C30U, C31G
# DNA 1: CAATCTGAATTCCGGTCTCCC
# DNA 2: TGGTGGCTACGACGGGATT
# B6: CCGGGUG (DNA:RNA)
# RNA: B1 RNA with G25C, U26C, C29G, C30U, C31G
# DNA 1: CAATCTGAATTCCGGTCTCCC
# DNA 2: TGGTGGCTACGACGGGATT
# B7: GGGUGUG (DNA:RNA)
# RNA: B1 RNA with U26G, G28U, C29G, C30U, C31G
# DNA 1: CAATCTGAATTCCGGTCTCCC
# DNA 2: TGGTGGCTACGACGGGATT
# B8: GGGGGUG (DNA:RNA)
# RNA: B1 RNA with U26G, C29G, C30U, C31G
# DNA 1: CAATCTGAATTCCGGTCTCCC
# DNA 2: TGGTGGCTACGACGGGATT
# B9: GGGUGGU (DNA:RNA)
# RNA: B1 RNA with U26G, G28U, C29G, C30G, C31U
# DNA 1: CAATCTGAATTCCGGTCTCCC
# DNA 2: TGGTGGCTACGACGGGATT
# B10: GGGGUGG (DNA:RNA)
# RNA: B1 RNA with U26G, C29U, C30G, C31G
# DNA 1: CAATCTGAATTCCGGTCTCCC
# DNA 2: TGGTGGCTACGACGGGATT
# B11: CUGGACU (DNA:RNA)
# RNA: B1 RNA with G25C, C29A, C31U
# DNA 1: CAATCTGAATTCCGGTCTCCC
# DNA 2: TGGTGGCTACGACGGGATT
# B12: AUUAGUU (DNA:RNA)
# RNA: B1 RNA with G25A, G27U, G28A, C29G, C30U, C31U
# DNA 1: CAATCTGAATTCCGGTCTCCC
# DNA 2: TGGTGGCTACGACGGGATT
# B13: UACCGUC (DNA:RNA)
# RNA: B1 RNA with G25U, U26A, G27C, G28C, C29G, C30U
# DNA 1: CAATCTGAATTCCGGTCTCCC
# DNA 2: TGGTGGCTACGACGGGATT
# B14: ACUAUCA (DNA:RNA)
# RNA: B1 RNA with G25A, U26C, G27U, G28A, C29U, C31A
# DNA 1: CAATCTGAATTCCGGTCTCCC
# DNA 2: TGGTGGCTACGACGGGATT
# B15: UGGGUGG (DNA:RNA)
# RNA: B1 RNA with G25U, U26G, C29U, C30G, C31G
# DNA 1: CAATCTGAATTCCGGTCTCCC
# DNA 2: TGGTGGCTACGACGGGATT
# B16: GUCGUUC (DNA:RNA)
# RNA: B1 RNA with G27C, C29U, C30U
# DNA 1: CAATCTGAATTCCGGTCTCCC
# DNA 2: TGGTGGCTACGACGGGATT
# B17: GUGCGUG (DNA:RNA)
# RNA: B1 RNA with G28C, C29G, C30U, C31G
# DNA 1: CAATCTGAATTCCGGTCTCCC
# DNA 2: TGGTGGCTACGACGGGATT
# B18: UUGCGUG (DNA:RNA)
# RNA: B1 RNA with G25U, G28C, C29G, C30U, C31G
# DNA 1: CAATCTGAATTCCGGTCTCCC
# DNA 2: TGGTGGCTACGACGGGATT
# B19: UUGGGUG (DNA:RNA)
# RNA: B1 RNA with G25U, C29G, C30U, C31G
# DNA 1: CAATCTGAATTCCGGTCTCCC
# DNA 2: TGGTGGCTACGACGGGATT
# B20: CUUGUCC (DNA:RNA)
# RNA: B1 RNA with G25C, G27U, C29U
# DNA 1: CAATCTGAATTCCGGTCTCCC
# DNA 2: TGGTGGCTACGACGGGATT
# B21: GUGUGCG (DNA:RNA)
# RNA: B1 RNA with G28U, C29G, C31G
# DNA 1: CAATCTGAATTCCGGTCTCCC
# DNA 2: TGGTGGCTACGACGGGATT
# B22: UUGUCCC (DNA:RNA)
# RNA: B1 RNA with G25U, G28U
# DNA 1: CAATCTGAATTCCGGTCTCCC
# DNA 2: TGGTGGCTACGACGGGATT
# B23: CCGUGCG (DNA:RNA)
# RNA: B1 RNA with G25C, U26C, G28U, C29G, C31G
# DNA 1: CAATCTGAATTCCGGTCTCCC
# DNA 2: TGGTGGCTACGACGGGATT
# B24: UUGGGAA (DNA:RNA)
# RNA: B1 RNA with G25U, C29G, C30A, C31A
# DNA 1: CAATCTGAATTCCGGTCTCCC
# DNA 2: TGGTGGCTACGACGGGATT
# B25: UUGCGUC (DNA:RNA)
# RNA: B1 RNA with G25U, G28C, C29G, C30U
# DNA 1: CAATCTGAATTCCGGTCTCCC
# DNA 2: TGGTGGCTACGACGGGATT
# B26: UUGGGGG (DNA:RNA)
# RNA: B1 RNA with G25U, C29G, C30G, C31G
# DNA 1: CAATCTGAATTCCGGTCTCCC
# DNA 2: TGGTGGCTACGACGGGATT
# B27: CGUGUCC (DNA:RNA)
# RNA: B1 RNA with G25C, U26G, G27U, C29U
# DNA 1: CAATCTGAATTCCGGTCTCCC
# DNA 2: TGGTGGCTACGACGGGATT
# B28: UUGUGUG (DNA:RNA)
# RNA: B1 RNA with G25U, G28U, C29G, C30U, C31G
# DNA 1: CAATCTGAATTCCGGTCTCCC
# DNA 2: TGGTGGCTACGACGGGATT
# B29: UCUCAAU (DNA:RNA)
# RNA: GGGAGACCGGAAUUCAGAUUGUCCUCUCAAUUUAAAUCCCGUCGUAGCCACCA
# DNA 1: CAATCTGAATTCCGGTCTCCC
# DNA 2: TGGTGGCTACGACGGGATT
# B30: CGUCACC (DNA:RNA)
# RNA: B29 RNA with U25C, C26G, A30C, U31C
# DNA 1: CAATCTGAATTCCGGTCTCCC
# DNA 2: TGGTGGCTACGACGGGATT
# B31: GACAUGU (DNA:RNA)
# RNA: B1 RNA with U26A, G27C, G28A, C29U, C30G, C31U
# DNA 1: CAATCTGAATTCCGGTCTCCC
# DNA 2: TGGTGGCTACGACGGGATT
# Target: T1, RBFOX1 RRM
# Assay: EMSA; HiTS-Eq, 1 nM pool, 10 min; buffer printed only for the single-RNA assays: 10 mM Tris pH 7.5, 150 mM NaCl, 3.4 mM EDTA, 0.001% NP-40, 30 C
# Conditions: tags: His6 N-terminal (pET28a); label: 5' 32P
# Summary of the method: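 Relative association constants, normalised to the cognate motif, were derived by comparing read counts of each RNA species with those of the control reaction. The RNA sequenced was the free fraction, separated by 8% native PAGE after a 10 min equilibration in 50 µL of 1 nM 5′-radiolabelled RNA (7 randomized nucleotides) with increasing concentrations of purified wild-type or mutant RbFox RRM.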
row,Binder,binding signal
1,B1,0.0179 KA relative to UGCAUGU
2,B2,0.0171 KA relative to UGCAUGU
3,B3,0.0216 KA relative to UGCAUGU
4,B4,0.0185 KA relative to UGCAUGU
5,B5,0.0399 KA relative to UGCAUGU
6,B6,0.0271 KA relative to UGCAUGU
7,B7,0.0275 KA relative to UGCAUGU
8,B8,0.0397 KA relative to UGCAUGU
9,B9,0.0199 KA relative to UGCAUGU
10,B10,0.0333 KA relative to UGCAUGU
11,B11,0.00842 KA relative to UGCAUGU
12,B12,0.00711 KA relative to UGCAUGU
13,B13,0.0072 KA relative to UGCAUGU
14,B14,0.00217 KA relative to UGCAUGU
15,B15,0.0279 KA relative to UGCAUGU
16,B16,0.0139 KA relative to UGCAUGU

row,Binder,binding signal
1,B17,0.0481 KA relative to UGCAUGU
2,B18,0.0447 KA relative to UGCAUGU
3,B19,0.0408 KA relative to UGCAUGU
4,B20,0.0101 KA relative to UGCAUGU
5,B21,0.0191 KA relative to UGCAUGU
6,B22,0.0102 KA relative to UGCAUGU
7,B23,0.0124 KA relative to UGCAUGU
8,B24,0.0102 KA relative to UGCAUGU
9,B25,0.0198 KA relative to UGCAUGU
10,B26,0.0118 KA relative to UGCAUGU
11,B27,0.00858 KA relative to UGCAUGU
12,B28,0.0403 KA relative to UGCAUGU
13,B29,0.0038 KA relative to UGCAUGU
14,B30,0.00293 KA relative to UGCAUGU
15,B31,0.0153 KA relative to UGCAUGU
